# Screens from PubChem.
# Hits are enriched below; roughly 2.9% of the tested compounds scored in any of these assays.
# Myeloid diff 2 = compounds promoting myeloid differentiation; ER-HoxA9 myeloid progenitors, lysozyme-GFP differentiation, flow cytometry; calls only at 10 µM; 360,000 tested, 1% active;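 active = normalized GFP-positive differentiation at or above the plate's own cutoff, the solvent-only control mean plus 3 SD; inconclusive = no clear call, values can overlap the other calls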;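 note: cells exposed to compound for four days before flow analysis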
# H9c2 protect = protects H9c2 cardiomyocytes from peroxide injury; protection from H2O2 cell death, % at 20 µM; 360,000 tested, 0.63% active; AID 588492; H2O2 injury protection, ATPLite, 2 h;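 active = compounds giving at least 50% protection of heart cells from peroxide-induced death in the single-dose screen, raw or plate-pattern-corrected value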;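 note: 0% = DMSO wells with peroxide and 100% = DMSO wells without peroxide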
# sPLA2-III inh = Inhibits HGIII-sPLA2 liposome hydrolysis, primary screen; inhibition, % at 12.2 µM; 370,000 tested, 0.56% active; Q9NZ20; QFRET BODIPY PC-A2 liposome hydrolysis, fluorescence;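 active = inhibition above mean plus 3 SD of compounds lying within the high and low control bounds, cut at about 19% in these data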;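 note: 0% = median of test compound wells and 100% = no enzyme DMSO wells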
# ABHD5-PLIN5 inh = blocks binding of human ABHD5 to perilipin-5; Split G. princeps luciferase complementation, luminescence, 4 h; inhibition, % at 4 µM; 360,000 tested, 0.78% active;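 active = inhibition above the mean inhibition across every tested compound plus 3 SD, cut at about 22% in these data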;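 note: 0% = DMSO only wells and the 100% control is not disclosed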
# DAGLB inhibitor = blocks human DAGLB lipase activity. Q8NCG7. HEK293T DAGLB membrane lysate, EnzChek fluorogenic substrate. inhibition, % at 5.17 µM. 340,000 tested, 0.059% active. AID 504411; in the data active = inhibition above about 34%;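 note: 0% = enzyme with vehicle and 100% = wells lacking enzyme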
# Target sequence (Q8NCG7 whole entry, looked up): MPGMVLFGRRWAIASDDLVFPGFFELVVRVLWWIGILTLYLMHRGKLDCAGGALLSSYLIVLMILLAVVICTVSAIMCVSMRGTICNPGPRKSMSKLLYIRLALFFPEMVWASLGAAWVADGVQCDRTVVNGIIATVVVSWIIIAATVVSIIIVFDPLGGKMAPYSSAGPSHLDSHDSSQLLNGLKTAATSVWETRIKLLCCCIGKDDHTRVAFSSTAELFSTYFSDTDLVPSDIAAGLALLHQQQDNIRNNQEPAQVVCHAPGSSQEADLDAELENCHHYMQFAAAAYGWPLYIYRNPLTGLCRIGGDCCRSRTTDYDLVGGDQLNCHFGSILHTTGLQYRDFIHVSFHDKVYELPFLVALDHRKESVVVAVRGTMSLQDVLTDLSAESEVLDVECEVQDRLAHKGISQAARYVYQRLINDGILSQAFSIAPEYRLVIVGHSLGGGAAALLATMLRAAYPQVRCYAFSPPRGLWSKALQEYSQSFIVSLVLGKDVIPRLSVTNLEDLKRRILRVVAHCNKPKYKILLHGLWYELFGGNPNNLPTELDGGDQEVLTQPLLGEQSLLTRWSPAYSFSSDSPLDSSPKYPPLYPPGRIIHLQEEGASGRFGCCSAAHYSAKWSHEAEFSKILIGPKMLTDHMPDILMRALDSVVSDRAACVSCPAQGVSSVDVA
# Rtt109 HAT inh = C. albicans Rtt109 histone acetyltransferase inhibition; 330,000 tested, 0.16% active; inhibition, % at 34.9 µM; AID 540336; purified Rtt109/Vps75, ThioGlo CoA-SH fluorescence, 4 h;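 active = inhibition of at least 50% in every replicate; inconclusive = best replicate reaches 50% inhibition but some replicates fall short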
# sPLA2 confirm = human GIII-sPLA2 inhibition, confirmation. shares compounds with sPLA2-III inh. recombinant hGIII-sPLA2, BODIPY PC-A2 QFRET fluorescence. inhibition, % at 12.2 µM. 2,000 tested, 34% active;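 active = mean inhibition across triplicates above the hit cutoff set in the earlier primary screen, cut at about 19% in these data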;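 note: 0% = enzyme with DMSO and 100% = DMSO wells lacking enzyme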
# 535nm interf = 535nm fluorescence interference, HGIII-sPLA2 counter-screen | inhibition, % at 12.2 µM | 2,000 tested, 8.5% active | BODIPY FL product fluorescence interference, QFRET | shares compounds with sPLA2-III inh;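 active = average inhibition above the solvent-only control mean plus 3 SD, cut at about 6% in these data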;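 note: 0% = DMSO with substrate plus product and 100% = DMSO with substrate alone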
# 535nm interf DR = 535nm optical interference dose response, HGIII-sPLA2 counter-screen; 240 tested, under 10 active; shares compounds with sPLA2-III inh; IC50, µM; BODIPY FL product fluorescence interference, cell-free;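 active = IC50 at or below 10 µM; inactive = IC50 above 10 µM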
# Numbers without * were called inactive; i = inactive; ? = inconclusive; / = no result given.
SMILES,Myeloid diff 2,H9c2 protect,sPLA2-III inh,ABHD5-PLIN5 inh,DAGLB inhibitor,Rtt109 HAT inh,sPLA2 confirm,535nm interf,others
CN(C)C(CNC(=O)c1cccc(S(=O)(=O)NCc2ccccc2)c1)c1ccco1 (stereo unspecified),i,0.6,-6.2,-2.0,0.4,1.1,/,/,
O=C(CNC(=O)c1ccco1)N/N=C/c1cc(Br)ccc1O,i,39.5,-10.9,7.2,4.3,-48.9,/,/,
C[C@H]1CN([C@@H](C)CO)C(=O)CCCn2nncc2CO[C@H]1CN(C)C(=O)Nc1ccc2c(c1)OCO2,i,-8.6,0.4,0.9,-1.7,/,/,/,
COc1ccccc1OCC(=O)Nc1ccc(S(=O)(=O)Nc2cc(C)nc(C)n2)cc1,i,14.4,3.4,-0.5,0.6,2.8,/,/,
CN(CCCNC(=O)c1cn(C)c2ccc(S(=O)(=O)N(C)C)cc2c1=O)c1ccccc1,i,0.2,0.5,1.4,-0.1,-5.6,/,/,
COc1ccc2cc(C3(C)NC(=O)N(CC(=O)Nc4c(C)n(C)n(-c5ccccc5)c4=O)C3=O)ccc2c1 (stereo unspecified),i,-1.2,21.0*,6.3,-0.5,3.3,-0.8,-21.7,
CC12CC3(C)CC(C)(C1)CC(C(=O)NC(=S)N1CCOCC1)(C2)C3,i,0.6,20.1*,-10.5,-7.5,1.2,22.9*,-10.2,
Cc1ccc(C)c(Nc2nc3ccccc3[nH]2)c1,i,-6.2,11.1,-5.5,-6.9,4.6,/,/,
O=[N+]([O-])c1ccccc1C=NNC(=S)NN=Cc1ccccc1[N+](=O)[O-],i,26.1,23.7*,-7.7,1.5,-18.0,48.6*,7.3*,
Cc1ccc(-c2noc(Cn3nc(C(=O)O)c4ccccc4c3=O)n2)cc1,/,8.4,4.8,-9.8,-2.4,2.2,/,/,
CN(C)S(=O)(=O)n1cc(/C=C(\NC(=O)c2ccccc2F)C(=O)NCCCN2CCOCC2)c2ccccc21,i,7.8,2.7,3.4,3.3,3.1,/,/,
CCc1nnc(NS(=O)(=O)c2ccc(NC(=S)NC(=O)c3ccc(F)cc3)cc2)s1,i,2.9,-25.8,-1.8,8.2,10.1,/,/,
COc1ccc(OC)c(NC(=O)COC(=O)c2n[nH]c3ccccc23)c1,i,-3.3,-27.2,-2.0,-2.2,-5.2,/,/,
CC(C)OC(=O)CSc1nnc(-c2cnccn2)n1Cc1ccco1,i,16.7,6.7,-4.9,-0.5,-5.0,/,/,
CCOC(=O)N1CCN(S(=O)(=O)c2ccc(F)c(C(=O)Nc3ccc(C(C)C)cc3)c2)CC1,i,-6.1,20.3*,-5.0,-1.0,6.1,-18.8,-17.0,
CCCCNC(=S)N/N=C/c1cccc(OCC)c1O,i,9.7,24.3*,-1.1,7.3,-2.1,28.1*,-5.2,535nm interf DR=>122
O=C(O)c1ccc(-c2nc(-c3ccccc3)cs2)cc1,i,4.7,-14.2,2.9,2.2,1.2,/,/,
C=CC12C=CC=CN1C(C(=O)OC)=C(C(=O)OC)C(C(=O)OC)=C2C(=O)OC (stereo unspecified),i,0.1,4.2,3.9,-3.8,2.2,/,/,
COc1cc(CNCc2ccncc2)cc(OC)c1OC,i,-0.6,4.4,-6.8,-0.4,-2.4,/,/,
CCCNC(=S)Nc1ccc(Cl)cc1Cl,i,-8.7,13.2,-3.5,-2.6,-2.3,/,/,
O=C(NC(=S)Nc1ccc(N2CCCC2)cc1)c1ccccc1[N+](=O)[O-],i,-6.0,23.1*,3.7,3.7,-5.3,17.7,-1.4,
O=C(O)c1ccccc1Sc1ncnc2sccc12,i,6.3,-5.5,-4.3,-1.3,-6.1,/,/,
O=C(NCCCN1CCN(c2ccc(F)cc2)CC1)Nc1ccccc1,/,/,-0.9,/,/,/,/,/,
Clc1ncnc2scc(-c3ccc(Br)cc3)c12,i,-11.6,19.4*,1.0,-2.6,-2.1,2.4,-4.6,
O=C(NNC(=S)Nc1ccccc1Cl)c1ccccc1Cl,i,-4.8,25.6*,-5.2,1.7,-3.2,34.6*,4.7,535nm interf DR=>122
SMILES,Myeloid diff 2,H9c2 protect,sPLA2-III inh,ABHD5-PLIN5 inh,DAGLB inhibitor,Rtt109 HAT inh,sPLA2 confirm,535nm interf,others
CC(C)N=c1scc(-c2cccs2)n1/N=C/c1ccc(O)c(O)c1O,i,50.5*,37.9*,-22.9,10.8,-6.3,53.5*,2.2,535nm interf DR=>122
Cc1nn(C)c(C(=O)NNC(=S)NC2CCCCC2)c1Br,i,2.6,22.7*,-11.6,0.0,-4.3,21.7*,-3.1,
Cc1cccc(NC(=S)NNC(=O)c2ccc3c(c2)OCO3)c1,i,-19.6,22.9*,-1.8,0.5,-2.6,42.9*,-0.3,535nm interf DR=>122
Cc1ccc(C)c(N2CCN(C(=O)CCCN3C(=S)NC(C)(C)CC3C)CC2)c1 (stereo unspecified),i,-3.8,21.9*,-5.1,0.0,5.8,20.9*,-26.3,
O=C(c1ccc2snnc2c1)N1CCSCC1,i,0.9,-3.2,1.0,-0.1,-3.8,/,/,
CCNC1CCS(=O)(=O)C1 (stereo unspecified),i,1.0,21.6*,5.3,-1.1,-1.7,1.6,-2.6,
COc1cc2c(cc1OC)[C@@H](NC(=O)C(C)C)[C@H](OCc1ccccc1)C2,i,10.8,9.6,-8.5,-1.0,4.1,/,/,
COCCCN1C(=O)CC(C(=O)OC)=C1C,i,0.2,-6.9,0.9,-0.8,/,/,/,
Cc1ccc(OCC(=O)Nc2cc(S(=O)(=O)N3CCCCC3)ccc2C)c([N+](=O)[O-])n1,i,-6.8,20.5*,-0.1,-0.1,2.6,2.6,-13.8,
Cc1ccc(N2CCOCC2)c2c1C(=O)c1ccccc1C2=O,i,1.4,25.5*,6.9,19.8,11.3,29.2*,-1.1,535nm interf DR=>122
Cc1ccc(C(=O)Nc2nc(C(N)Cc3ccc(C(F)(F)F)cc3)cs2)cc1 (stereo unspecified),i,-28.1,22.8*,-15.6,/,/,4.7,-2.8,
N#CCC[C@@H]1CC[C@]2(CCCN(Cc3ccc(Br)cc3)C2)O1,/,/,21.7*,/,/,/,-5.2,-11.8,
COc1ccc(C2C(C#N)=C(C)NC3=C2C(=O)CC(C)(C)C3)c(OC)c1 (stereo unspecified),/,-3.9,/,-1.4,-1.9,-63.4,/,/,
C=CCS/C(N)=N\N=C\c1cc(Br)cc([N+](=O)[O-])c1O,i,5.4,38.1*,3.5,5.6,-4.6,29.8*,-2.4,535nm interf DR=>122
Cc1ccc(-c2nc3c(c(SCC(=O)N4CCOCC4)n2)Cc2c(CO)cnc(C)c2O3)cc1,i,36.1,-4.6,-4.8,1.9,1.0,/,/,
Cc1ccc(C2=NOC(=O)/C2=C\c2ccc(C)o2)cc1,i,-2.9,-12.1,6.9,10.6,1.0,/,/,
Cc1ccccc1NC(=O)Cc1nnc(SCC(=O)Nc2ccccc2)n1C,i,-0.5,-6.4,-1.8,-2.4,-1.1,/,/,
O=C(CSCc1ccccc1)NNC(=S)Nc1cccc(Cl)c1Cl,i,-28.3,38.0*,-6.4,9.4,6.3,35.1*,3.5,535nm interf DR=>122
COc1cccc(COC(=O)C2CCN(S(=O)(=O)c3ccc(F)cc3)CC2)c1OC,i,-2.5,-7.5,-0.9,-2.8,3.7,/,/,
O=C(COC(=O)/C=C/c1ccc(F)cc1)Nc1cc(C(F)(F)F)ccc1N1CCOCC1,i,5.4,2.9,4.1,0.4,-3.6,/,/,
